The values below come from PubChem BioAssay (Tox21).

Values without a mark were called inactive. Inconclusive results are not listed. Activity calls are given as the source filed them. Unless noted, the call rests on the fitted dose curve; in most records, active means well fitted curve in the direction sought with a large enough effect in the repeat runs; inconclusive means weak or mixed curves; inactive means no such curve, though single readings can be large; an effect the other way counts as inactive or inconclusive.

Test [1] is described as follows: qHTS assay to test for compound auto fluorescence at 535 nm (green) in HEK293 cells (AID 720680). (qHTS replaces the single test concentration by a dilution series.)
A short description of test [2]: qHTS assay to test for compound auto fluorescence at 460 nm (blue) in HEK293 cell free culture (AID 720681). In short, it runs like this:
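Test compounds were pinned into cell-free culture medium (DMEM with 10% FBS) and fluorescence was read directly at Ex/Em 405/460 nm. Signals were expressed as fluorescence equivalents of triamterene, with DMSO vehicle as control.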

The nature of test [3]: qHTS assay to test for compound auto fluorescence at 535 nm (green) in HEK293 cell free culture (AID 720682). In outline: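 No cells present: wells hold DMEM supplemented with 10% FBS, into which compound or vehicle is pinned. Green emission is then recorded (485 nm excitation, 535 nm emission) and scaled to fluorescein.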
The nature of test [4]: qHTS assay to test for compound auto fluorescence at 590 nm (red) in HEK293 cell free culture (AID 720683). In outline:
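Tox21 10K library compounds were pinned into cell-free DMEM with 10% FBS and fluorescence was read at excitation 540 nm. Activity is expressed as Rose Bengal sodium equivalency.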

A short description of test [5]: qHTS assay to test for compound auto fluorescence at 590 nm (red) in HepG2 cell free culture (AID 720684). In short, it runs like this:
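Measured in medium alone (MEM containing 10% FBS) following pintool addition of compound; emission at 590 nm with 540 nm excitation, referenced to Rose Bengal sodium.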

A short description of test [6]: qHTS assay to test for compound auto fluorescence at 460 nm (blue) in HepG2 cell free culture (AID 720685). In outline: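 Compound (23 nL) or DMSO pinned into cell-free MEM with 10% FBS; blue fluorescence read at 405/460 nm excitation/emission, expressed as auto-fluorescence equivalency to triamterene.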
The nature of test [7]: qHTS assay to test for compound auto fluorescence at 460 nm (blue) in HepG2 cells (AID 720687). In outline:
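Cells (2,000/well in MEM with 10% FBS) attached overnight at 37 C, then were exposed to compound or DMSO for 1 hr at 37 C, 5% CO2. Fluorescence read at Ex/Em 405/460 nm, expressed as triamterene-equivalent signal.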

Test [8] deals with Glucocorticoid receptor (Homo sapiens) (UniProt P04150). As to the kind of experiment: qHTS assay to identify small molecule agonists of the glucocorticoid receptor (GR) signaling pathway (AID 720691; active means well fitted activation curve with a large enough effect in the signal ratio in the repeat runs, not every such curve was filed as active; the % refers to the signal ratio). In outline:
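Beta-lactamase reporter activity, read as fluorescence intensity, was measured in GR-bla HeLa cells exposed to compounds for 18 h at 37 C and then loaded with LiveBLAzer B/G FRET substrate for 2 h at room temperature.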

Test [9] shares this target. As to the kind of experiment: qHTS assay to identify small molecule antagonists of the glucocorticoid receptor (GR) signaling pathway (AID 720692; active means well fitted inhibition curve with a large enough effect in the signal ratio in the repeat runs, not every such curve was filed as active; the % refers to the signal ratio). In short, it runs like this:
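Fluorescence from cleaved LiveBLAzer B/G FRET substrate reports GRE-driven beta-lactamase in HeLa cells; compounds are tested against 5 nM dexamethasone (final) over 18 h at 37 C, substrate incubation 2 h at room temperature.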

Test [10] is described as follows: qHTS assay to identify small molecule antagonists of the glucocorticoid receptor (GR) signaling pathway - cell viability counter screen (AID 720693). Further: nearly all actives have a fitted effect of over 55% in size.
Test [11] is described as follows: qHTS assay for identifying genotoxic compounds that show differential cytotoxicity against isogenic chicken DT40 cell lines with known DNA damage response pathways - wild type cell line (AID 743012). Further: nearly all actives have a fitted effect of over 60% in size. Further: potency means the concentration at half of the fitted maximal effect. In short, it runs like this: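 Quantitative HTS on parental DT40 cells: 40 h compound treatment at 37 C/5% CO2, with viability then determined by CellTiter-Glo luminescence. Values serve as the DNA repair-proficient reference for differential cytotoxicity.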

Test [12] is described as follows: qHTS assay for identifying genotoxic compounds that show differential cytotoxicity against isogenic chicken DT40 cell lines with known DNA damage response pathways - Rev3 mutant cell line (AID 743014). Further: nearly all actives have a fitted effect of over 55% in size. Further: potency means the concentration at half of the fitted maximal effect.
A short description of test [13]: qHTS assay for identifying genotoxic compounds that show differential cytotoxicity against isogenic chicken DT40 cell lines with known DNA damage response pathways - Rad54/Ku70 mutant cell line (AID 743015). Further: nearly all actives have a fitted effect of over 60% in size. Further: potency means the concentration at half of the fitted maximal effect.
Test [14] is described as follows: qHTS assay to identify small molecule antagonists of the androgen receptor (AR) signaling pathway - cell viability counter screen (AID 743033; further: nearly all actives have a fitted effect of over 45% in size).
A short description of test [15]: qHTS assay to identify small molecule antagonists of the androgen receptor (AR) signaling pathway using the MDA cell line - cell viability counter screen (AID 743041; further: nearly all actives have a fitted effect of over 45% in size). In short, it runs like this: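 Viability counter screen run alongside the AR antagonist reporter: cells seeded 5 h before compound, R1881 added, 16 h incubation at 37C without CO2, fluorescent CellTiter-Fluor signal quantified.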

The target of test [16] is Androgen receptor (Homo sapiens) (UniProt P10275). As to the kind of experiment: qHTS assay to identify small molecule antagonists of the androgen receptor (AR) signaling pathway (AID 743035; active means well fitted inhibition curve with a large enough effect in the signal ratio in the repeat runs, not every such curve was filed as active; the % refers to the signal ratio). In short, it runs like this: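 Cell line: GeneBLAzer AR-UAS-bla GripTite (HEK293). Stimulus: R1881 added after compound. Exposure: 16 h, 37C, 5% CO2. Readout: LiveBLAzer B/G FRET fluorescence after 2 h at room temperature.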

Test [17] shares this target. The test can be described thus: qHTS assay to identify small molecule agonists of the androgen receptor (AR) signaling pathway (AID 743036; active means well fitted activation curve with a large enough effect in the signal ratio in the repeat runs, with a control signal flat, not every such curve was filed as active; the % refers to the signal ratio). In short, it runs like this: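 Quantitative HTS of the Tox21 10K library in HEK293 cells bearing a stably integrated UAS-controlled beta-lactamase reporter. Compound exposure lasted 16 h at 37C. Reporter activity was detected by FRET substrate fluorescence after 2 h at room temperature.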

For test [18] the target is unchanged. As to the kind of experiment: qHTS assay to identify small molecule agonists of the androgen receptor (AR) signaling pathway using the MDA cell line (AID 743040; further: nearly all actives have a fitted effect of over 20% in size). In short, it runs like this:
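Luminescence from ONE-Glo, read after 30 min at room temperature, reflects MMTV-driven luciferase in MDA-kb2 cells (AR- and GR-responsive). Treatment lasted 16 h at 37C, 0% CO2.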

The target is the same in test [19]. The test can be described thus: qHTS assay to identify small molecule antagonists of the androgen receptor (AR) signaling pathway using the MDA cell line (AID 743042; further: nearly all actives have a fitted effect of over 55% in size). In short, it runs like this: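 MDA-kb2 cells (human breast carcinoma, stably carrying an MMTV-luciferase reporter responsive to AR and GR) were plated at 3,000 cells/well and preincubated 5 hr at 37C, then given compound plus R1881 agonist for 16 h. ONE-Glo luminescence was read.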

Glucocorticoid receptor (Homo sapiens), sequence (P04150 whole entry, looked up): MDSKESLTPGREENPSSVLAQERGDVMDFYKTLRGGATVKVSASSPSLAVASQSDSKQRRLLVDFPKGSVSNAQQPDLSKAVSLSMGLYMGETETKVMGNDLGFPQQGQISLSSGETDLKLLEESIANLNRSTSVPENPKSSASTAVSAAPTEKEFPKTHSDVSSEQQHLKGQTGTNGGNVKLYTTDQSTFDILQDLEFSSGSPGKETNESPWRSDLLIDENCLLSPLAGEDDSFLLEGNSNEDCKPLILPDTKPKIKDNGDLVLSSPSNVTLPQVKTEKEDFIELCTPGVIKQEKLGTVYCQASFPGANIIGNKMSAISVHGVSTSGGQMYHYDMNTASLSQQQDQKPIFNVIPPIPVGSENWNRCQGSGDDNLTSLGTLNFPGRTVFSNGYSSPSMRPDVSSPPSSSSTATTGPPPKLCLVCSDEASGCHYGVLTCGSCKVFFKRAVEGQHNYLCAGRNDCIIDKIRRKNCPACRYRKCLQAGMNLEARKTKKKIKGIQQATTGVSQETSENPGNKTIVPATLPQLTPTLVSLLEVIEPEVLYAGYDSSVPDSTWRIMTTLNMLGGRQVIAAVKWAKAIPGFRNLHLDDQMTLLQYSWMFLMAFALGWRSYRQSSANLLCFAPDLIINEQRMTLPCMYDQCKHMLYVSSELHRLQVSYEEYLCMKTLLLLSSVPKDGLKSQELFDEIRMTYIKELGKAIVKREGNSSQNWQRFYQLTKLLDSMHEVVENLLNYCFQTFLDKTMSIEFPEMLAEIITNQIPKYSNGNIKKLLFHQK
Androgen receptor (Homo sapiens), sequence (P10275 whole entry, looked up): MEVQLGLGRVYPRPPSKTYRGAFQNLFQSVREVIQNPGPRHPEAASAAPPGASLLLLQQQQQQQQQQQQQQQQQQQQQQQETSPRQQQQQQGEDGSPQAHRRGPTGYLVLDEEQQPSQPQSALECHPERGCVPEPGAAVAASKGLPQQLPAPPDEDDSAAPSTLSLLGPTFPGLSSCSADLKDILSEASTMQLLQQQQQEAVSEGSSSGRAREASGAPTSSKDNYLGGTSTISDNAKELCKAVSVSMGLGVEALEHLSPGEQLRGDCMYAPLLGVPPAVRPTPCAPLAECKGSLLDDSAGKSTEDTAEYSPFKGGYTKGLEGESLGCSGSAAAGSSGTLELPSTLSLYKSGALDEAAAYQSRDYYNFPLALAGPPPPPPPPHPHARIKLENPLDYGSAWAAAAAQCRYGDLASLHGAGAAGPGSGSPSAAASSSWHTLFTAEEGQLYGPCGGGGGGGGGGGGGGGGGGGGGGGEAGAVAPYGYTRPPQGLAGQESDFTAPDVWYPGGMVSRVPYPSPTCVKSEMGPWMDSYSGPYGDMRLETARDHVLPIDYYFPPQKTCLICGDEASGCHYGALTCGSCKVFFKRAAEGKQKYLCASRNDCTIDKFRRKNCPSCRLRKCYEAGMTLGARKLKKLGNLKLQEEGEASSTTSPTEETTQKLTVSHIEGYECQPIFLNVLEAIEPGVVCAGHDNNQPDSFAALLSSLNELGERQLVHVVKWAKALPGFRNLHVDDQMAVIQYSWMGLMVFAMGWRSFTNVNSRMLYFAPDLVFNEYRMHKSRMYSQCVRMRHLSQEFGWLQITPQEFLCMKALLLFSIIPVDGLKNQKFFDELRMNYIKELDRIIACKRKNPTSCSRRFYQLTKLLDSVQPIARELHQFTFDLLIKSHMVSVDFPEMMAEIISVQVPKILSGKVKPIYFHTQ

For `Cc1ccccc1OCC(O)CO` (stereo unspecified), the outcome in test [1], in [2], in test [3], in test [4], in test [5] and in test [6] was inactive. Moreover, the molecule was called inactive in [7], in test [9] and in test [10]. The Potency entry in test [8], in test [11], in [12], in test [13], in test [14] and in test [15] was “inactive” throughout.

`ClCCCl`: the result in [1], in test [2], in test [3], in [4], in test [5] and in test [6] was inactive. Besides, the result in test [7] and in test [10] was inactive. Besides, the Potency result in test [8], in test [11], in test [12], in test [14] and in test [15] was “inactive” throughout.

Take `CC(=O)OC(C)OC(=O)C(C)c1ccc(-c2ccccc2)c(F)c1` (stereo unspecified): the call in test [1], in test [2], in [3], in [4], in test [5] and in [6] was inactive. In addition, the outcome in [7], in [9], in test [10], in [17] and in test [18] was inactive. Besides, the Potency result in test [8], in test [11], in test [12], in [13], in [14] and in [16] was “inactive” throughout. Also, the Potency result in [15] and in test [19] was “inactive” throughout.

For `CC(=O)c1sc(C)nc1C`, the molecule was classed as inactive in [1], in [2], in test [3], in [4], in test [5] and in [6]. In addition, the molecule was called inactive in test [7] and in test [10]. The Potency entry in test [8], in [11], in [12], in test [13], in [14] and in test [15] was “inactive” in each case.

Turning to `BrCCCCCBr`, the molecule was called inactive in test [1], in test [2], in test [3], in test [4], in [5] and in test [6]. In addition, the call in test [7] and in test [10] was inactive. Further, the Potency entry in test [8], in test [11], in test [12], in test [13], in [14] and in test [15] was “inactive” throughout.

For the molecule `Oc1cn2c(n1)Nc1ccc(Cl)c(Cl)c1C2`, the molecule was classed as inactive in test [1], in test [2], in test [3], in test [4], in test [5] and in test [6]. In addition, the outcome in test [7], in [10], in [17] and in test [18] was inactive. The Potency entry in test [8], in test [11], in test [12], in test [13], in [14] and in test [16] was “inactive” throughout. Moreover, the Potency result in [15] and in [19] was “inactive” in each case.

With `N[C@@H](CCC(=O)N[C@@H](CS)C(=O)NCC(=O)O)C(=O)O`, the result in test [1], in [2], in [3], in test [4], in test [5] and in [6] was inactive. The result in test [7] and in test [10] was inactive. The Potency entry in test [11], in [12], in test [13], in test [14] and in test [15] was “inactive” each time.

Consider `CCCOC(=O)C(C)O` (stereo unspecified), for which the molecule was classed as inactive in test [1], in test [2], in test [3], in test [4], in [5] and in test [6]. Further, the result in test [7], in test [17] and in test [18] was inactive. Further, the Potency result in test [16], in test [15] and in test [19] was “inactive” each time.

With `COCCOC(=O)C1=C(C)NC(C)=C(C(=O)OC(C)C)C1c1cccc([N+](=O)[O-])c1` (stereo unspecified), the molecule was called inactive in test [1], in test [2], in test [3], in test [4], in test [5] and in test [6]. Also, the result in test [7] and in [10] was inactive. Also, the Potency is 26.6 µM (active) in test [11], 26.6 µM (active) in test [12] and 23.7 µM (active) in test [13]. The Potency entry in [14] and in test [15] was “inactive” each time.
